# Test results reported in the supplement of paper PMC5641865, “A screen for kinase inhibitors identifies antimicrobial imidazopyridine aminofurazans as specific inhibitors of the Listeria monocytogenes PASTA kinase PrkA” (The Journal of Biological Chemistry, 2017).
# ± gives the standard deviation of the averaged measurements.
# Test system: Listeria monocytogenes 10403S
# Assay: growth inhibition relative to ceftriaxone-alone control; higher = stronger potentiation of ceftriaxone growth inhibition
# Conditions: 10 µM; ceftriaxone 1 ug/ml; 12 h
# 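Further: End-point A600 read in BHI broth at 37 °C with 2% DMSO, inhibition computed as (1 − OD with compound plus ceftriaxone ÷ OD with ceftriaxone only) × 100.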
row,Compound,growth inhibition [%]
1,COc1ccc(-c2ccc3ncc4c(c3c2)n(-c2ccc(N3CCNCC3)c(C(F)(F)F)c2)c(=O)n4C)cn1,28.5 ± 9.7
2,CN1CCC(n2cnc(-c3ccc(F)cc3)c2-c2ccnc(N)n2)CC1,-0.672 ± 2
3,Cc1cc(CN2CCN(c3c(Br)cnc4nc(-c5ccc(N6CCN(C)CC6)cc5)[nH]c34)CC2)no1,40.4 ± 40
4,Nc1nc(Nc2ccc(S(N)(=O)=O)cc2)nn1C(=O)c1c(F)cccc1F,27.6 ± 6.5
5,Cc1ccc(NC(=O)c2cccc(N(C)C)c2)cc1NC(=O)c1ccc(O)cc1,29.5 ± 12
6,NC(=O)c1ccc(N(C(N)=O)c2c(F)cccc2F)nc1-c1ccc(F)cc1F,3.69 ± 12
7,Cc1cc(C)c(/C=C2\C(=O)Nc3ccccc32)[nH]1 [Semaxanib (SU5416)],-4.38 ± 12
8,CCn1c(-c2nonc2N)nc2c(C#CC(C)(C)O)nc(OCCNC)cc21,41.3 ± 18
9,CCn1c(-c2nonc2N)nc2ccccc21,-9.18 ± 6.6
10,CN1CCC(C(=O)Nc2n[nH]c3nnc(-c4ccccc4)cc23)CC1,17.5 ± 11
11,Cc1[nH]c(/C=C2\C(=O)Nc3ccc(S(=O)(=O)Cc4c(Cl)cccc4Cl)cc32)c(C)c1C(=O)N1CCC[C@@H]1CN1CCCC1,78 ± 5.2
12,Cn1cc(C2=C(c3ccc(Cl)cc3Cl)C(=O)NC2=O)c2ccccc21,19.5 ± 33
13,Cc1nc(Nc2ncc(C(=O)Nc3c(C)cccc3Cl)s2)cc(N2CCN(CCO)CC2)n1,32 ± 20
14,NS(=O)(=O)c1ccc(-c2cc3ccncc3cc2OCc2ccccc2)cc1,-3.99 ± 6.9
15,C[C@@H](Oc1cc(-n2cnc3ccc(CN4CCN(C)CC4)cc32)sc1C(N)=O)c1ccccc1C(F)(F)F,88.5 ± 8.4
16,Cc1[nH]c(/C=C2\C(=O)Nc3ccccc32)c(C)c1CCC(=O)O,98.7 ± 2.4
17,Nc1nc(N)c2nc(-c3cccc(O)c3)cnc2n1,8.99 ± 4.4
18,COc1cccc(-n2ncc3c(N/N=C/c4ccncc4)ncnc32)c1,-5.6 ± 4.6
19,O=C(NCC1CC1)c1ccc(-c2cccc(C(=O)NC3CC3)c2)cc1,-0.0355 ± 1.1

row,Compound,growth inhibition [%]
1,FC(F)(F)c1ccc(/C=C/c2nc(COc3ccc(CCCCn4ccnn4)cc3)co2)cc1 [Mubritinib (TAK 165)],16.1 ± 6.1
2,c1ccc(Oc2ccc(Nc3ncc(-c4ccccc4)o3)cc2)cc1,-0.487 ± 1.7
3,COc1cc(OC)c(/C=C/S(=O)(=O)Cc2ccc(OC)c(NCC(=O)O)c2)c(OC)c1,4.69 ± 0.45
4,c1ccc(COc2ccc(Nc3ncnc4ccc(-c5ccco5)cc34)cc2)cc1,-9.94 ± 12
5,O=C1NC(=O)[C@@H](c2cn3c4c(cccc24)CCC3)[C@@H]1c1c[nH]c2ccccc12 [ARQ 197 (Tivantinib)],63.3 ± 38
6,COc1cc2ncnc(Nc3ccc(C)c(O)c3)c2cc1OC,-12.9 ± 9.4
7,NC(=O)c1cc(-c2ccncc2)cc(-c2ccccc2)c1N,2.14 ± 8.1
8,CCN(CC)S(=O)(=O)c1ccc(OC)c(Nc2ncc(-c3ccccc3)o2)c1,-5.97 ± 2.9
9,COc1cc2nccc(Oc3ccc(NC(=O)Nc4cc(C)on4)c(Cl)c3)c2cc1OC [Tivozanib (AV-951)],23.7 ± 1.2
10,COc1cccc(-c2cc(=O)c3ccccc3o2)c1N,6.7074 ± 0.0026
11,c1ccc2c(-c3cnn4cc(-c5ccc(N6CCNCC6)cc5)cnc34)ccnc2c1,24.6 ± 12
12,COc1ccc2c3n(c(=NC(=O)c4cccnc4)nc2c1OC)CCN3,-0.968 ± 4.8
13,CC(C)NC[C@@H](C(=O)N1CCN(c2ncnc3c2[C@H](C)C[C@H]3O)CC1)c1ccc(Cl)cc1,23.5 ± 8.6
14,O=C1Nc2ccc(-c3cccnc3)cc2C1=Cc1cc(Br)c(O)c(Br)c1,22.1 ± 2.9
15,COc1ccc2cc(-c3c(-c4ccncc4)nc(-c4ccc([S+](C)[O-])cc4C)n3C)ccc2c1 (stereo not drawn),17.6 ± 9
16,CNC(=O)c1cncc(/C=C/c2ccccc2C)c1,25.3 ± 14
17,CCCN1CCCC(c2ccc(Nc3nc(Nc4cc(F)ccc4C(N)=O)c4cc[nH]c4n3)c(OC)c2)C1 (stereo not drawn),1.46 ± 6.2
18,COc1ccccc1Nc1ncc(-c2ccccc2)o1,1.22 ± 3.5
19,COC(=O)c1sc(-n2cnc3cc(OC)c(OC)cc32)cc1OCc1ccccc1C(F)(F)F,0.599 ± 0.69
